In all, about 350,000 compounds went through this assay and about 2,700 (0.77%) were called active. Shown is part of a subset that was picked to be rich in actives. Unmarked numbers belong to inactive results.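 Rule for the calls: active = inhibition reaching at least a set limit at 20 µM in the primary screen (cut at about 59% in these data); inactive = the rest.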
These compounds were tested on glucose-6-phosphate dehydrogenase-6-phosphogluconolactonase (Plasmodium falciparum 3D7) (assay: PfG6PD enzyme inhibitors, primary screen, biochemical, fluorescence intensity, uHTS (AID 504690;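 note: 0% = DMSO wells with substrate and 100% = DMSO wells lacking glucose-6-phosphate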)). Conditions: PfGluPho enzyme, NADPH resazurin-diaphorase fluorescence; at 20 µM; stronger effect = higher value.

Compound | inhibition
O=C(CSc1nnc(CN2CCCC2)n1-c1ccc(F)cc1)c1ccc2c(c1)OCO2 | 8.99%
CCN(C(=O)COC(=O)CCC(=O)c1cccs1)C1CCCCC1 | -5.84%
Cn1sc(=O)c2cc(S(=O)(=O)NC3CC3)ccc21 | 66.3% (active)
O=C(Nc1ccc(S(=O)(=O)Nc2nccs2)cc1)c1cccc(S(=O)(=O)N2CCOCC2)c1 | -1.66%
Cn1c(-c2ccc(F)cc2)cc2onc(-c3ccccc3Cl)c2c1=O | 4.14%
O=C(N/N=C\c1cccnc1)c1cc(-c2ccccc2)nc2c(Cl)cccc12 | 8.75%
CC1(c2ccccc2)NC(=O)N(CC(=O)N2CC(=O)Nc3ccccc32)C1=O (stereo not given) | 4.26%
COc1ccc(C(=O)Nc2cc(C)c(NC(=O)c3ccccc3OC)cn2)cc1 | 79.1% (active)
COc1ccc(CC(=O)NCC(=O)N/N=C/c2cc(Br)ccc2OC)cc1 | 99.2% (active)
C/C(=N/NC(=O)c1cc(Cl)ccc1O)C12CC3CC(CC(C3)C1)C2 | 50.1%
C#CCOCCOCCOCCNc1nc(N2CCN(C(=O)Cn3cc(CCO)nn3)CC2)nc(N2CCN(C(=O)[C@H](CCCCN)n3cc(CCCC)nn3)CC2)n1 | 6.73%
CN(C)C(=O)N=NC(=O)N(C)C | 62.4% (active)
Cc1ccc(S(=O)(=O)N2CCCCC2)cc1NC(=O)[C@@H]1CCCN1C(=O)c1cccs1 | -10%
CC1(OC(=O)C2CCCC2)C(=O)C=C2C=C(c3ccc(C#N)cc3)OC=C2C1=O (stereo not given) | 23%
CC1CCC(NS(=O)(=O)c2ccc3c(c2)n(C)c(=O)c(=O)n3C)CC1 (stereo not given) | -1.38%
C=CCOc1ccc(C(=O)Nc2ccccc2C(=O)N2CCCC2)cc1 | 15.3%
CCn1nc(C(=O)NNS(=O)(=O)c2cc(/C=C/C(=O)O)cc(OC)c2OC)c2ccccc2c1=O | 11.8%
CCOC(=O)c1cccc(NC(=O)CCn2nnc3ccccc32)c1 | -9.98%
CCC[C@H]1CCCC/C=C\CCCC(=O)OCCN1C(=O)OC(C)(C)C | -3.27%
O=C(Nc1nnc(S(=O)(=O)N2CCCCCC2)s1)c1cccc(Br)c1 | 88.1% (active)
COc1ccc(S(=O)(=O)N2CCOCC2)cc1NC(=O)Cc1coc2cc(C)ccc12 | -4.24%
CCc1c(C)sc(NC(=O)c2cccs2)c1C(N)=O | 71% (active)
CCn1c(SCC(=O)Nc2sc(C)c(C)c2C#N)nnc1C1CC1 | 13.8%
CCc1cccc2c3c([nH]c12)C(CC)(CC(=O)O)OCC3 (stereo not given) | -16.9%
O=C(COc1ccc([N+](=O)[O-])cc1Cl)Nc1ccc2[nH]c(=O)[nH]c2c1 | 13.1%

Compound | inhibition
CN1CCN(NC(=O)c2ccc(S(=O)(=O)N3CCCCCC3)cc2)CC1 | 5.23%
O=C(NC(=O)c1cc(OCC(F)(F)F)ccc1OCC(F)(F)F)Nc1ccccc1 | 15.2%
COc1ccc2[nH]c(=O)c(CNc3ccc(C)c(C)c3)cc2c1 | 41%
O=C(Nc1ccc(S(=O)(=O)N2CCOCC2)cc1)c1ccc2ncsc2c1 | 72.8% (active)
COc1ccc(CCn2c(NN=C3CCCC3)nc3c2c(=O)[nH]c(=O)n3C)cc1 | 77.3% (active)
COCC(=O)N(C)C[C@H]1Oc2cc(Br)ccc2S(=O)(=O)N([C@H](C)CO)C[C@H]1C | -15.7%
O=C(NC1CCc2ccccc21)C12CN(Cc3ccccc3)CC1C(c1cccc([N+](=O)[O-])c1)=NO2 (stereo not given) | 3.16%
Cn1c(N)cc(=O)n(C)c1=S | -4.84%
O=C(CN1CCN(c2ccc(F)cc2)CC1)Nc1cccc(C(F)(F)F)c1 | 12.7%
CC(=O)Nc1ccc(C=Cc2ccc([N+](=O)[O-])cc2)cc1 | 14.2%
COc1ccc(Cl)cc1NC(=O)CN(C)C(=O)CNC(=O)C12CC3CC(CC(C3)C1)C2 | -2.93%
S=c1[nH]nc(-c2cc(-c3ccsc3)n[nH]2)n1-c1ccccc1 | 63% (active)
Cc1ccc2oc(=O)ccc2c1 | -9.67%
Cc1cccn2c(CNCC(C)Oc3cccnc3)c(C(=O)N3CCOCC3)nc12 (stereo not given) | 9.53%
CCc1cccc(NC(=S)N(CCN(C)C)C2CCN(C(C)C)CC2)c1 | -1.59%
Cc1cccn2c(CN(C)C3CCCc4ccccc43)c(C(=O)N3CCOCC3)nc12 (stereo not given) | 62.9% (active)
CC1(C)CC(=O)c2cc(OCC(=O)NCC3CCCO3)ccc2O1 (stereo not given) | 7.52%
Fc1ccc(/C=N/n2c(COc3ccccc3)n[nH]c2=S)cc1 | 27.2%
CCCCN1Cc2c(nc3cc(-c4ccccc4)[nH]n3c2=O)C1=O | -27.7%
O=S(=O)(NCC1CCCO1)c1ccc2ccccc2c1 (stereo not given) | -2.51%
O=C(O)C1CCN(C(=O)OCc2ccccc2)CC1 | -0.22%
CCCCN(C(=O)c1ccc(S(=O)(=O)N2CCOCC2)cc1)C1CCS(=O)(=O)C1 (stereo not given) | -2.48%
CN(Cc1ccco1)S(=O)(=O)c1nnc(NC(=O)c2ccccc2)s1 | 58.2%
Cc1ccc(OCC(=O)NC(C)c2ccccc2)c([N+](=O)[O-])n1 (stereo not given) | -11.2%
CCOC(=O)Cc1ncccc1C(=O)Nc1ccc(OC(F)(F)F)cc1 | -20.5%
